Here are results for 42 compounds from PubChem BioAssay (Tox21).

A short description of assay [1]: qHTS assay to identify small molecule antagonists of the retinoid acid receptor (RAR) signaling pathway - cell viability counter screen (AID 1159551). Also: nearly all actives have a fitted effect of over 35% in size. Also: potency is read from the fitted curve at half-maximal effect. As to activity change, negative = cytotoxicity: % is scaled to controls: 0 for no effect and ±100 for the full control effect. A digest of the protocol:
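Cells (C3RL4) are plated, incubated overnight, dosed with compound in DMSO, then given retinol at 1 uM final. After 6 h at 37 C, CellTiter-Glo is added and luminescence read following 30 min at room temperature.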
(In qHTS, concentration-response curves come from the screen itself.)

The nature of assay [2]: qHTS assay to identify small molecule antagonists of the estrogen related receptor (ERR) signaling pathway from Tox21 library - cell viability counter screen (AID 1224834). Also: nearly all actives have a fitted effect of over 30% in size. Also: potency is read from the fitted curve at half-maximal effect. As to viability change, negative = cytotoxic: % is scaled to controls: 0 for no effect and ±100 for the full control effect. The essentials:
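ERR cells, 2,000/well; 6 h settle at 37 C/5% CO2; pin-tool compound transfer in DMSO; 17.5 h at 37 C; CellTiter-Fluor, 30 min; fluorescence intensity.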

In assay [3] the target is Luciferin 4-monooxygenase (Photinus pyralis) (UniProt P08659). As to the kind of experiment: qHTS assay to identify small molecule inhibitors of firefly luciferase (AID 1224835). Also: nearly all actives have a fitted effect of over 25% in size. Also: potency is read from the fitted curve at half-maximal effect. The essentials: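 Inhibition of purified Photinus luciferase is measured by luminescence. Substrate levels (D-luciferin, ATP) sit at their KM values. Each compound is tested in a concentration series.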

Assay [4] is described as follows: qHTS assay to identify small molecule antagonists of the retinoic acid receptor (RAR) signaling pathway (AID 1159552; also: nearly all actives have a fitted effect of over 50% in size; also: potency is read from the fitted curve at half-maximal effect). A digest of the protocol: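 Quantitative HTS in C3RL4 RARE-luciferase reporter cells. Compounds were added with 1 uM (final) retinol; luminescence was read after 6 hr.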
Assay [5] in a line: qHTS assay to identify small molecule agonists of the retinoic acid receptor (RAR) signaling pathway (AID 1159553). Also: potency is read from the fitted curve at half-maximal effect. The essentials:
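Seed C3RL4 reporter cells at 1,000 per well and incubate overnight at 37 C. Add compounds in DMSO, incubate 6 hr. Add luciferase reagent, wait 30 min at room temperature, read luminescence.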

The nature of assay [6]: qHTS assay to identify small molecule antagonists of the estrogen related receptor (ERR) signaling pathway - cell viability counter screen (AID 1224818).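 Also: series mostly up to about 46 µM; viability measured after 17.5 h of compound exposure; % is scaled to controls: 0 for no effect and ±100 for the full control effect.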 The essentials: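 ERR cells, 2,000/well; 6 h settle at 37 C/5% CO2; compound pin transfer (DMSO); 17.5 h at 37 C; CellTiter-Fluor, 30 min, fluorescence read.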
Assay [7] can be described thus: qHTS assay to identify small molecule antagonists of the estrogen related receptor (ERR) signaling pathway (AID 1224819; also: potency is read from the fitted curve at half-maximal effect; nearly all actives have a fitted effect of over 50% in size). A digest of the protocol: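 qHTS in ERR cells, 2,000/well, 1536 format. Cpd (DMSO) added after 6 h settle, 18 h 37 C. One-Glo luminescence, 30 min RT.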
A short description of assay [8]: qHTS assay to identify small molecule agonists of the estrogen related receptor signaling pathway with the pleiotropic PPARgamma coactivator (PGC) (AID 1224823). Also: % is scaled to controls: 0 for no effect and ±100 for the full control effect. A digest of the protocol: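 In this quantitative high-throughput screen, an 18 h, 37 C treatment of PGC/ERR cells with compounds in DMSO preceded a One-Glo luminescence read taken after 30 min at room temperature.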

Inconclusive results are not listed. A number with no mark means an inactive call. Calls of active or inactive are those of the source. Calls follow the shape of the dose curve; as a rule, active = well fitted curve in the direction sought with a large enough effect in the repeat runs; inconclusive = weak or mixed curves; inactive = no such curve, though single readings can be large; an effect the other way counts as inactive or inconclusive.

Luciferin 4-monooxygenase (Photinus pyralis), sequence (P08659 whole entry, looked up): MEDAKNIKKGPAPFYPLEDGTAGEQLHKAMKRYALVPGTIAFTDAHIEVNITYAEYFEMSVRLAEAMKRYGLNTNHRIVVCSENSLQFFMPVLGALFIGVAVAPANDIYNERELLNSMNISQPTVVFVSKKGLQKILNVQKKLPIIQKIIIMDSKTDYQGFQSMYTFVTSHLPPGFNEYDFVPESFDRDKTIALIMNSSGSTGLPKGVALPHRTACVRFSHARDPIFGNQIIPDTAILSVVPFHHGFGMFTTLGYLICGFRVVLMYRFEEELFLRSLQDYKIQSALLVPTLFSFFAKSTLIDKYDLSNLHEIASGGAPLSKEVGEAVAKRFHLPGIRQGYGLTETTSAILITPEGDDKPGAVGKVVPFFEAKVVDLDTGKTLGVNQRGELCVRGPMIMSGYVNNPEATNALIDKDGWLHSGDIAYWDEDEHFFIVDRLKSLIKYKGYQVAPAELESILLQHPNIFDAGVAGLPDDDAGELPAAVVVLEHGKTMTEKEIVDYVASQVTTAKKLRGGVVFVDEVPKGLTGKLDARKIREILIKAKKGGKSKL

For the compound `CCOC(=O)[C@@](C)(N)Cc1ccc(O)c(O)c1`, the Potency result in assay [1], in assay [2] and in assay [3] was “inactive” each time.

Take `CO[Si](CCC1CCC2OC2C1)(OC)OC` (configuration not stated): the Potency result in assay [1], in assay [2] and in assay [3] was “inactive” throughout.

As for `C/C=C/c1ccc(OC)c(OC)c1`, the Potency result in assay [1], in assay [2] and in assay [3] was “inactive” in each case.

On to `C1CC(COCC2CO2)CCC1COCC1CO1` (configuration not stated), for which the Potency entry in assay [1], in assay [2] and in assay [3] was “inactive” each time.

Consider `COC(=O)NCCC[Si](OC)(OC)OC`, for which the Potency result in assay [1] and in assay [3] was “inactive” throughout.

On to `CN1CN(C)CN(C)C1`, for which the Potency entry in assay [1], in assay [2] and in assay [3] was “inactive” each time.

With `Cc1cccc(N(C)C)c1`, the Potency result in assay [1], in assay [2] and in assay [3] was “inactive” each time.

In the case of `COc1cccc(OC)c1O`, the Potency result in assay [1] and in assay [3] was “inactive” in each case.

As to `CCCCN(CCCC)CCC(O)c1cc2c(Cl)cc(Cl)cc2c2cc(C(F)(F)F)ccc12` (configuration not stated), the Potency entry in assay [1] and in assay [3] was “inactive” each time.

In the case of `COc1ccc(C#N)cc1`, the Potency entry in assay [1], in assay [2] and in assay [3] was “inactive” in each case.

Take `NC(=O)C(=O)N/N=C/c1ccc([N+](=O)[O-])o1`: the Potency entry in assay [1], in assay [2] and in assay [3] was “inactive” each time.

Turning to `C=CC(=C)CC/C=C(\C)CCC=C(C)C`, the activity change, negative = cytotoxicity in assay [1] is -0.128% [at 19 µM]. In assay [2], the viability change, negative = cytotoxic was 0.736% [at 19 µM]. Also, the activity change, negative = inhibition in assay [3] is 0.425% [at 23.6 µM].

With `c1ccc(Nc2cccc3ccccc23)cc1`, the Potency entry in assay [4], in assay [5] and in assay [2] was “inactive” throughout.

For the compound `C[C@@]12C(=O)OC(=O)[C@]1(C)C1CCC2O1`, the Potency was 8.41 µM (active) in assay [1] and 6.68 µM (active) in assay [2]. The Potency result in assay [3] is “inactive”.

`CCN(CC)c1ccc(N)cc1`: the Potency result in assay [4] is “inactive”. For the same compound, the Potency in assay [5] was 3.15 µM (active); in assay [2], 28.1 µM (active).

`Cc1occc1SSc1ccoc1C`: the Potency entry in assay [1] and in assay [3] was “inactive” in each case.

Take `CC(=O)Oc1ccc(C2(c3ccc(OC(C)=O)cc3)C(=O)Nc3ccccc32)cc1`: the Potency entry in assay [1], in assay [2] and in assay [3] was “inactive” in each case.

On to `CCc1c(Br)c(Br)c(Br)c(Br)c1Br`, for which the Potency result in assay [1], in assay [2] and in assay [3] was “inactive” each time.

As to `c1cc(OCC2CO2)cc(OCC2CO2)c1` (configuration not stated), the Potency result in assay [1] and in assay [3] was “inactive” each time. The Potency in assay [2] was 60.6 µM (active).

Take `CCc1cccc(C)c1`: the Potency entry in assay [1] and in assay [3] was “inactive” each time.

`Clc1cc(Cl)c(-c2c(Cl)c(Cl)cc(Cl)c2Cl)cc1Cl`: the Potency result in assay [1], in assay [2] and in assay [3] was “inactive” each time.

For the compound `CCC(C)(C)c1cc(O)c(C(C)(C)CC)cc1O`, the Potency result in assay [1] and in assay [3] was “inactive” throughout.

In the case of `Clc1ccc(C(Cn2ccnc2)OCc2c(Cl)cccc2Cl)c(Cl)c1` (configuration not stated), the Potency entry in assay [1] and in assay [3] was “inactive” in each case. Also, the Potency in assay [2] was 29.8 µM (active).

With `CC(=O)Oc1ccc(C2(c3ccc(OC(C)=O)cc3)Oc3ccccc3NC2=O)cc1`, the Potency result in assay [1] and in assay [3] was “inactive” each time.

`O=C(O)CCn1c2c(c3ccccc31)C[C@H](NS(=O)(=O)c1ccc(F)cc1)CC2`: the Potency entry in assay [1], in assay [2] and in assay [3] was “inactive” each time.

Take `CCO[Si](CCCSSSSCCC[Si](OCC)(OCC)OCC)(OCC)OCC`: the Potency entry in assay [1] and in assay [3] was “inactive” throughout.

As to `CCCCCCCCCCCCCCCCCO`, the activity change, negative = cytotoxicity in assay [1] was 0.141% [at 19 µM]. The viability change, negative = cytotoxic in assay [2] is 0.981% [at 19 µM]. Also, the activity change, negative = inhibition in assay [3] was 3.61% [at 23.6 µM].

`CC=O`: the Potency was 25.5 µM (active) in assay [4] and 28.6 µM (active) in assay [2]. In addition, the Potency entry in assay [3] was “inactive”.

For `Nc1ncnc2c1ncn2[C@@H]1O[C@H](COP(=O)(O)O)[C@@H](O)[C@H]1O`, the Potency entry in assay [4], in assay [5], in assay [2] and in assay [3] was “inactive” in each case.

As to `O=Nc1ccc(NO)cc1`, the Potency result in assay [4] and in assay [2] was “inactive” in each case.

For the compound `Cc1cc(Nc2ccc(O)cc2)ccc1N`, the Potency result in assay [4] and in assay [5] was “inactive” in each case. Further, the Potency in assay [3] was 63 µM (active).

On to `Cc1cccc(C)c1NC(=O)CN1CCN(CCCC(c2ccc(F)cc2)c2ccc(F)cc2)CC1`, for which the values for the Potency in assay [4] and in assay [2] were 26.6 µM (active) and 21.1 µM (active), respectively. In addition, in assay [3], the Potency entry was “inactive”.

For the compound `CCCCCCCCCCCCCC[n+]1ccccc1`, in assay [2], the Potency was 27.3 µM (active). Moreover, in assay [3], the Potency entry was “inactive”.

On to `O=C1c2c(O)ccc(O)c2C(=O)c2c(NCCNCCO)ccc(NCCNCCO)c21`, for which the values for the Potency in assay [4], in assay [7] and in assay [2] were 0.119 µM (active), 1.44 µM (active) and 3.35 µM (active), respectively. For the same compound, the Potency result in assay [6] is “inactive”. In assay [8], the outcome was inactive.

Consider `O=C1NC2CCCCN2C12CCN(CCCN1c3ccccc3CCc3ccc(Cl)cc31)CC2` (configuration not stated), for which the Potency in assay [4] and in assay [2] was 29.8 µM (active) each time. In assay [3], the Potency entry is “inactive”.

Turning to `CCCCCCOc1cc(C)c(O)c(C)c1C`, the Potency entry in assay [3] was “inactive”.

With `CCN(CC)CCOc1ccc(C(O)(Cc2ccc(Cl)cc2)c2ccc(C)cc2)cc1` (configuration not stated), the results for the Potency in assay [4] and in assay [2] were 26.6 µM (active) and 33.5 µM (active), respectively. Moreover, in assay [3], the Potency result was “inactive”.

Take `CC(NCCC(c1ccccc1)c1ccccc1)c1ccccc1` (configuration not stated): the Potency in assay [2] is 29.8 µM (active). The Potency result in assay [3] was “inactive”.

Regarding `CCCCC(CC)COC(=O)c1ccc(O)cc1` (configuration not stated), the Potency result in assay [5] and in assay [3] was “inactive” each time. Besides, the Potency in assay [2] was 43.1 µM (active).

`Nc1ccc2cc3ccc(N)cc3nc2c1`: the Potency result in assay [3] is “inactive”.

In the case of `CN(Cc1cc(Br)cc(Br)c1N)C1CCCCC1`, the Potency result in assay [5], in assay [2] and in assay [3] was “inactive” each time.

Consider `CCCCCCC(C)OC(=O)COc1nc(F)c(Cl)c(N)c1Cl` (configuration not stated), for which, in assay [3], the Potency entry is “inactive”.
